{"source": "the supplement of paper PMC8728848", "binders": {"B1": {"name": "Langerin (Homo sapiens), Q9UJ71 (protein)", "chain": "STLNAQIPELKSDLEKASALNTKIRALQGSLENMSKLLKRQNDILQVVSQGWKYFKGNFYYFSLIPKTWYSAEQFCVSRNSHLTSVTSESEQEFLYKTAGGLIYWIGLTKAGMEGDWSWVDDTPFNKVQSARFWIPGEPNDAGNNEHCGNIKAPSLQAWNDAPCDITFLFICKRPYVPSEP"}}, "test_in_all_cases": "glycan array binding signal (z-score within array); higher = stronger binding", "conditions_in_all_cases": "glycan notation: IUPAC condensed, linker removed; mutation: N288D, K313I", "key": {"[1]": {"biological_target": "GlcNAc(b1-2)[GlcNAc(b1-4)]Man(a1-3)[GlcNAc(b1-4)][GlcNAc(b1-2)[GlcNAc(b1-6)]Man(a1-6)]Man(b1-4)GlcNAc(b1-4)[Fuc(a1-6)]GlcNAc", "procedure,_shortened": "(§1)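 The binding signal is a Z-score computed within each array and averaged over linkers. Arrays of the same protein sequence at different concentrations or buffers were also averaged together. Data originate from 3228 arrays in the Consortium for Functional Glycomics database, kept only where the protein sequence was available.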"}, "[2]": {"biological_target": "GlcNAc(b1-2)[GlcNAc(b1-6)]Man(a1-6)[GlcNAc(b1-2)Man(a1-3)]Man(b1-4)GlcNAc(b1-4)GlcNAc", "procedure,_shortened": "as §1"}, "[3]": {"biological_target": "GlcNAc(b1-2)[GlcNAc(b1-6)]Man(a1-6)[GlcNAc(b1-4)][GlcNAc(b1-2)Man(a1-3)]Man(b1-4)GlcNAc(b1-4)GlcNAc", "procedure,_shortened": "as §1"}, "[4]": {"biological_target": "GlcNAc(b1-3)Gal(b1-4)GlcNAc", "procedure,_shortened": "as §1"}, "[5]": {"biological_target": "GlcNAc(b1-3)Gal(b1-4)GlcNAc(b1-2)[GlcNAc(b1-3)Gal(b1-4)GlcNAc(b1-6)]Man(a1-6)[GlcNAc(b1-3)Gal(b1-4)GlcNAc(b1-2)Man(a1-3)]Man(b1-4)GlcNAc(b1-4)GlcNAc", "procedure,_shortened": "as §1"}, "[6]": {"biological_target": "GlcNAc(b1-3)Gal(b1-4)GlcNAc(b1-3)Gal(b1-4)GlcNAc(b1-2)[GlcNAc(b1-3)Gal(b1-4)GlcNAc(b1-3)Gal(b1-4)GlcNAc(b1-6)]Man(a1-6)[GlcNAc(b1-3)Gal(b1-4)GlcNAc(b1-3)Gal(b1-4)GlcNAc(b1-2)Man(a1-3)]Man(b1-4)GlcNAc(b1-4)[Fuc(a1-6)]GlcNAc", "procedure,_shortened": "as §1"}, "[7]": {"biological_target": "GlcNAc(b1-3)Gal(b1-4)GlcNAc(b1-3)Gal(b1-4)GlcNAc(b1-3)Gal(b1-4)GlcNAc(b1-2)[GlcNAc(b1-3)Gal(b1-4)GlcNAc(b1-3)Gal(b1-4)GlcNAc(b1-3)Gal(b1-4)GlcNAc(b1-6)]Man(a1-6)[GlcNAc(b1-3)Gal(b1-4)GlcNAc(b1-3)Gal(b1-4)GlcNAc(b1-3)Gal(b1-4)GlcNAc(b1-2)Man(a1-3)]Man(b1-4)GlcNAc(b1-4)[Fuc(a1-6)]GlcNAc", "procedure,_shortened": "as §1"}, "[8]": {"biological_target": "GlcNAc(b1-3)Gal(b1-4)GlcNAc(b1-3)Gal(b1-4)GlcNAc(b1-3)Gal(b1-4)GlcNAc(b1-3)Gal(b1-4)GlcNAc(b1-2)Man(a1-3)[GlcNAc(b1-3)Gal(b1-4)GlcNAc(b1-3)Gal(b1-4)GlcNAc(b1-3)Gal(b1-4)GlcNAc(b1-3)Gal(b1-4)GlcNAc(b1-2)Man(a1-6)]Man(b1-4)GlcNAc(b1-4)[Fuc(a1-6)]GlcNAc", "procedure,_shortened": "as §1"}, "[9]": {"biological_target": "GlcNAc(b1-3)Gal(b1-4)GlcNAc(b1-6)[GlcNAc(b1-3)]Gal(b1-4)GlcNAc", "procedure,_shortened": "as §1"}, "GlcNAc(b1-3)GalNAc": {"biological_target": "GlcNAc(b1-3)GalNAc", "procedure,_shortened": "as §1"}, "[10]": {"biological_target": "GlcNAc(b1-3)[GlcNAc(b1-6)]Gal(b1-4)GlcNAc", "procedure,_shortened": "as §1"}, "Kdn(a2-3)Gal(b1-3)GlcNAc": {"biological_target": "Kdn(a2-3)Gal(b1-3)GlcNAc", "procedure,_shortened": "as §1"}, "[11]": {"biological_target": "Neu5Ac(a2-3)Gal(b1-3)GlcNAc(b1-6)GalNAc", "procedure,_shortened": "as §1"}, "[12]": {"biological_target": "Neu5Ac(a2-3)Gal(b1-3)[Fuc(a1-4)]GlcNAc(b1-3)Gal(b1-3)[Fuc(a1-4)]GlcNAc", "procedure,_shortened": "as §1"}, "[13]": {"biological_target": "Neu5Ac(a2-3)Gal(b1-3)[Neu5Ac(a2-6)]GlcNAc(b1-3)[Fuc(a1-3)[Gal(b1-4)]GlcNAc(b1-6)]Gal(b1-4)Glc", "procedure,_shortened": "as §1"}, "[14]": {"biological_target": "Neu5Ac(a2-3)Gal(b1-4)GlcNAc(b1-6)GalNAc", "procedure,_shortened": "as §1"}, "[15]": {"biological_target": "Neu5Ac(a2-3)Gal(b1-4)GlcNAc6S", "procedure,_shortened": "as §1"}, "[16]": {"biological_target": "Neu5Ac(a2-3)Gal(b1-4)[Fuc(a1-3)]GlcNAc(b1-2)Man", "procedure,_shortened": "as §1"}, "[17]": {"biological_target": "Neu5Ac(a2-3)Gal(b1-4)[Fuc(a1-3)]GlcNAc(b1-3)Gal", "procedure,_shortened": "as §1"}, "[18]": {"biological_target": "Neu5Ac(a2-3)Gal(b1-4)[Fuc(a1-3)]GlcNAc(b1-3)GalNAc", "procedure,_shortened": "as §1"}, "[19]": {"biological_target": "Neu5Ac(a2-6)Gal(b1-4)GlcNAc(b1-2)Man(a1-6)[GlcNAc(b1-2)Man(a1-3)]Man(b1-4)GlcNAc(b1-4)GlcNAc", "procedure,_shortened": "as §1"}, "[20]": {"biological_target": "Neu5Ac(a2-6)Gal(b1-4)GlcNAc(b1-2)Man(a1-6)[Man(a1-3)]Man(b1-4)GlcNAc(b1-4)GlcNAc", "procedure,_shortened": "as §1"}, "[21]": {"biological_target": "Neu5Ac(a2-6)Gal(b1-4)GlcNAc(b1-3)Gal(b1-4)GlcNAc(b1-6)[Gal(b1-3)]GalNAc", "procedure,_shortened": "as §1"}, "[22]": {"biological_target": "Neu5Ac(a2-6)Gal(b1-4)GlcNAc(b1-6)GalNAc", "procedure,_shortened": "as §1"}, "[23]": {"biological_target": "Neu5Ac(a2-8)Neu5Ac(a2-8)Neu5Ac(a2-8)Neu5Ac(a2-3)[GalNAc(b1-4)]Gal(b1-4)Glc", "procedure,_shortened": "as §1"}, "Neu5Ac(b2-6)GalNAc": {"biological_target": "Neu5Ac(b2-6)GalNAc", "procedure,_shortened": "as §1"}, "[24]": {"biological_target": "Neu5Ac9Ac(a2-3)Gal(b1-4)GlcNAc", "procedure,_shortened": "as §1"}}, "note": "The entries come from a sample that favours the strongest signals as a whole."}
{"binder": "B1", "values": [{"measurement": "glycan array binding signal (z-score)", "setting": "[1]", "value": 1.91}, {"measurement": "glycan array binding signal (z-score)", "setting": "[2]", "value": -0.239}, {"measurement": "glycan array binding signal (z-score)", "setting": "[3]", "value": 0.046}, {"measurement": "glycan array binding signal (z-score)", "setting": "[4]", "value": 1.72}, {"measurement": "glycan array binding signal (z-score)", "setting": "[5]", "value": 2.14}, {"measurement": "glycan array binding signal (z-score)", "setting": "[6]", "value": 16.7}, {"measurement": "glycan array binding signal (z-score)", "setting": "[7]", "value": 0.284}, {"measurement": "glycan array binding signal (z-score)", "setting": "[8]", "value": 2.34}, {"measurement": "glycan array binding signal (z-score)", "setting": "[9]", "value": 5.4}, {"measurement": "glycan array binding signal (z-score)", "setting": "GlcNAc(b1-3)GalNAc", "value": -0.205}, {"measurement": "glycan array binding signal (z-score)", "setting": "[10]", "value": 4.87}, {"measurement": "glycan array binding signal (z-score)", "setting": "Kdn(a2-3)Gal(b1-3)GlcNAc", "value": -0.115}, {"measurement": "glycan array binding signal (z-score)", "setting": "[11]", "value": -0.092}, {"measurement": "glycan array binding signal (z-score)", "setting": "[12]", "value": -0.088}, {"measurement": "glycan array binding signal (z-score)", "setting": "[13]", "value": -0.298}, {"measurement": "glycan array binding signal (z-score)", "setting": "[14]", "value": -0.165}, {"measurement": "glycan array binding signal (z-score)", "setting": "[15]", "value": -0.294}, {"measurement": "glycan array binding signal (z-score)", "setting": "[16]", "value": -0.159}, {"measurement": "glycan array binding signal (z-score)", "setting": "[17]", "value": -0.338}, {"measurement": "glycan array binding signal (z-score)", "setting": "[18]", "value": 0.034}, {"measurement": "glycan array binding signal (z-score)", "setting": "[19]", "value": -0.278}, {"measurement": "glycan array binding signal (z-score)", "setting": "[20]", "value": -0.187}, {"measurement": "glycan array binding signal (z-score)", "setting": "[21]", "value": -0.179}, {"measurement": "glycan array binding signal (z-score)", "setting": "[22]", "value": 0.078}, {"measurement": "glycan array binding signal (z-score)", "setting": "[23]", "value": -0.254}, {"measurement": "glycan array binding signal (z-score)", "setting": "Neu5Ac(b2-6)GalNAc", "value": -0.196}, {"measurement": "glycan array binding signal (z-score)", "setting": "[24]", "value": -0.434}]}
